Data published in PubChem BioAssay.
For some of these results: Entries with a potency or affinity are not part of this list. Calls of active or inactive are those of the source.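 The calls were made as follows, unless noted: active = primary screen inhibitor hit that blocks the TRPC4 channel at some tested dose, yielding a dose curve; inactive = the rest.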

Legend:
[1] = test system: TRPC4 beta (transient receptor potential cation channel C4), mouse; test: TRPC4 cation channel opening, retest – cell-based, Fluo4 calcium, HEK293 TRPC4beta/mu-opioid, duplicates, 10 µM, confirmation (AID 2426;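 active = fluorescence ratio normalized to control raised more than 50% in primary screen plus both repeat runs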); conditions: Fluo4 calcium fluorescence, at 10 µM; active compounds read high
[2] = test system: transient receptor potential cation channel C4 beta (TRPC4), mouse; test: TRPC4 cation channel opening, second retest – cell-based, second round, Fluo4, HEK293 TRPC4beta/mu-opioid, 1 µM, confirmation (AID 2461;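 active = primary screen active and over 50% activation in each of two duplicate runs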); conditions: Fluo4 calcium fluorescence, at 1 µM; active compounds read high
[3] = test system: TRPC4 (transient receptor potential cation channel C4 beta), mouse; test: potentiation of DAMGO EC20 TRPC4 response – cell-based, second round, Fluo-4, HEK293 TRPC4beta/mu-opioid, 1 µM, confirmation (AID 2554;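 active = primary screen hit whose fluorescence ratio, in both repeats, exceeds the weak agonist control mean by 3 SD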); conditions: DAMGO EC20, Fluo-4 calcium flux, at 1 µM; active compounds read high
[4] = test system: TRPC4 beta (transient receptor potential cation channel C4), mouse; test: potentiation of DAMGO EC20 TRPC4 response – cell-based, Fluo-4, HEK293 TRPC4beta/mu-opioid, confirmation (AID 2555;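 active = primary screen hit whose calcium fluorescence ratio, in both repeats, exceeds the weak agonist control mean by 3 SD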); conditions: DAMGO EC20, Fluo-4 calcium flux, at 10 µM; active compounds read high
[5] = biological target: Short transient receptor potential channel 4 (Mus musculus) (UniProt Q9QUQ5); test: blockers of DAMGO-evoked TRPC4 calcium flux – cell-based, Fluo4, HEK293 TRPC4beta/mu-opioid, confirmation (AID 2636;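 active = calcium signal cut by more than 3 SD below the full-agonist control yet still positive, in both repeats and the earlier primary screen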); conditions: at 10 µM; active compounds read high
Short transient receptor potential channel 4 (Mus musculus), sequence (Q9QUQ5 whole entry, looked up): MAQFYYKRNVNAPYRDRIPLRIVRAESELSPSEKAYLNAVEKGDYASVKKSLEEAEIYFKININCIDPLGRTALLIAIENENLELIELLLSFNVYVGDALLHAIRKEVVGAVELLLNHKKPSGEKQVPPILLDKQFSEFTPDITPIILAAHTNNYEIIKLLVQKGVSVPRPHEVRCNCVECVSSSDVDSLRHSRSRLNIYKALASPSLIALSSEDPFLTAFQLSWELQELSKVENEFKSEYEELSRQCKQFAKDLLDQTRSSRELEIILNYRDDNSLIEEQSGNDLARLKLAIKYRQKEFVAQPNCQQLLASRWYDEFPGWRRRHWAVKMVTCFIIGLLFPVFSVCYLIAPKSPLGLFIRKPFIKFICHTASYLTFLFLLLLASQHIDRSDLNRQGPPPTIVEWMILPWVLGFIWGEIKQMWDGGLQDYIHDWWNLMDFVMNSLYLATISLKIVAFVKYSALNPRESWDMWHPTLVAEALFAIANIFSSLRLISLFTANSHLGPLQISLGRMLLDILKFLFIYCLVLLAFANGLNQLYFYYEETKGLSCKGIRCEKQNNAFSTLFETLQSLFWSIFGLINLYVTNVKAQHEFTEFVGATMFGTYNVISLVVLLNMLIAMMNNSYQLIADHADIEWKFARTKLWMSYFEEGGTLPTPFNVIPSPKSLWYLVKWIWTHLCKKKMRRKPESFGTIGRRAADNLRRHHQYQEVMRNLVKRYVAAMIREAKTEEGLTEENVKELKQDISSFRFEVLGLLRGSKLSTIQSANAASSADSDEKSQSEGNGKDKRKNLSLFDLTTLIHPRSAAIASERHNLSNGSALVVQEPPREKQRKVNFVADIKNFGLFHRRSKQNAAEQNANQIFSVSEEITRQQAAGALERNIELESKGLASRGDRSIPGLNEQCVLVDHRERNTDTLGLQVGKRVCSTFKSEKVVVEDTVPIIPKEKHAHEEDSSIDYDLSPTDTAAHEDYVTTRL

[6] = biological target: Short transient receptor potential channel 4 (Mus musculus) (UniProt Q9QUQ5); test: blockers of DAMGO-evoked TRPC4 calcium flux – cell-based, second round, Fluo4, HEK293 TRPC4beta/mu-opioid, 1 µM, confirmation (AID 2637;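 active = calcium signal ratio cut to more than 3 SD under the fully stimulated control mean yet still positive, in both repeats and the primary screen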); conditions: at 1 µM; active compounds read high
[7] = biological target: Short transient receptor potential channel 4 (Mus musculus) (UniProt Q9QUQ5); test: calcium entry via TRPC4 opening agents – cell-based, HEK293 TRPC4/mu-opioid, Fluo-4 calcium, dose response (AID 434937;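 active = primary screen activator hit with a dose response curve and TRPC4 channel activation at any tested dose; inactive = no activation, no dose response, or not a primary hit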)
[8] = biological target: Short transient receptor potential channel 4 (Mus musculus) (UniProt Q9QUQ5); test: potentiation of DAMGO-evoked TRPC4 calcium signal – cell-based, HEK293 TRPC4/mu-opioid, Fluo-4 calcium, EC20 DAMGO, dose response (AID 434941;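 active = earlier screen potentiator hit that boosts the TRPC4 ion channel at some dose, with a dose response; inactive = no potentiation, no dose response, or not a prior hit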;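 also: calcium entry triggered by an EC20 dose of DAMGO at the co-expressed mu-opioid receptor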)
[9] = biological target: Short transient receptor potential channel 4 (Mus musculus) (UniProt Q9QUQ5); test: block of DAMGO-driven TRPC4 calcium entry – cell-based, HEK293 TRPC4/mu-opioid, Fluo-4 calcium, dose response (AID 434942)
[10] = biological target: Short transient receptor potential channel 6 (Mus musculus) (UniProt Q61143); test: TRPC6 blockade by TRPC4 inhibitor hits – cell-based, HEK293, membrane potential dye, duplicate, selectivity assay for TRPC4 inhibitor project, confirmation (AID 434948;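 active = active in primary screen and both duplicates, each dropping signal beyond three positive-control SD with fluorescence still positive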); conditions: HEK293 TRPC6, membrane potential dye fluorescence, at 10 µM, stimulated with maximal-effect acetylcholine; active compounds read high
Short transient receptor potential channel 6 (Mus musculus), sequence (Q61143 whole entry, looked up): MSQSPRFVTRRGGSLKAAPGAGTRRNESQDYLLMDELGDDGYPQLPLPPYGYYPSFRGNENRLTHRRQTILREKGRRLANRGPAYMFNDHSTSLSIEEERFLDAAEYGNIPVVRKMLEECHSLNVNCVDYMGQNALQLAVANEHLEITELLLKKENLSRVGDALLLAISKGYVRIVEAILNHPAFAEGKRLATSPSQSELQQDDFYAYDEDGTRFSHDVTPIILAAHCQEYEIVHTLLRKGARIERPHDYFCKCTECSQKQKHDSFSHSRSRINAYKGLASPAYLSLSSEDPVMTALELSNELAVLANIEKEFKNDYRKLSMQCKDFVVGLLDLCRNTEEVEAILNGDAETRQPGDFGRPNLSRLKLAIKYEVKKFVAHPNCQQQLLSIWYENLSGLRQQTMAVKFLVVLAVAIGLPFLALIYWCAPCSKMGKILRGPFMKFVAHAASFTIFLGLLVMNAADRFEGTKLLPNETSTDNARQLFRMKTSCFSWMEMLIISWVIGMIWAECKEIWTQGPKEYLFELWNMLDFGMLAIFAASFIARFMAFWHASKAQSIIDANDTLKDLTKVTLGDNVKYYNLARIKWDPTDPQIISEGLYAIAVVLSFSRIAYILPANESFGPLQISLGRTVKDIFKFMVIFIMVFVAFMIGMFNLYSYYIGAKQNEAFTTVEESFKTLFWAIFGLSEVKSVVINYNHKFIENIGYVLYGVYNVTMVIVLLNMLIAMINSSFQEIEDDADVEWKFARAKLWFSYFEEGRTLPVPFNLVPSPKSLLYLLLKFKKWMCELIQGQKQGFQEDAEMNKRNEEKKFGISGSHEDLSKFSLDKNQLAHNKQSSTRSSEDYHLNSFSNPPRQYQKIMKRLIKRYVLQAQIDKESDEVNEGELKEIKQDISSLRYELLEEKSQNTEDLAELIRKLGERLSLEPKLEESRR

[11] = biological target: Short transient receptor potential channel 6 (Mus musculus) (UniProt Q61143); test: TRPC6 opening by TRPC4 activator hits – cell-based, HEK293, membrane potential dye, duplicate, selectivity assay for TRPC4 activator project, confirmation (AID 434950;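 active = membrane potential signal rise above negative control mean plus 3 SD in both duplicates, also active in the earlier TRPC4 screen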); conditions: HEK293 TRPC6, membrane potential fluorescence, at 10 µM; activation: active compounds read high; outcome: activation
[12] = biological target: Short transient receptor potential channel 6 (Mus musculus) (UniProt Q61143); test: positive modulators of mouse TRPC6 channel – HEK293 cells, membrane potential dye, duplicate, selectivity assay for TRPC4 potentiator project, confirmation (AID 434952;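 active = compound raising the membrane signal above positive-control mean plus 3 SD in both repeats, and a primary screen hit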); conditions: HEK293 TRPC6, membrane potential dye fluorescence, at 10 µM, maximal acetylcholine added after compound; active compounds read high
[13] = biological target: Short transient receptor potential channel 4 (Mus musculus) (UniProt Q9QUQ5); test: calcium flux activators in TRPC4/5HT1a cells, counter-screen for TRPC4 activator project, cell-based, second counter screen, HEK293 TRPC4/5HT1a, Fluo-4 (AID 434977;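 active = calcium signal rise above buffer-control mean plus 5 SD in both duplicates, and also a hit in the primary screen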); conditions: Fluo-4 calcium flux, at 10 µM; active compounds read high
[14] = serotonin-gated TRPC4 signal block – cell-based, second counter screen, HEK293 TRPC4/5HT1a, Fluo-4, counter-screen for TRPC4 inhibitor project, confirmation (AID 434978;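 active = primary screen active whose calcium signal fell more than 3 SD beyond the full-serotonin control mean in both duplicate plates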;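 also: serotonin given first at submaximal then at maximal dose after compound preincubation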); conditions: Fluo-4 calcium flux, at 10 µM, serotonin added to trigger calcium flux; active compounds read high
[15] = test system: TRPC4 (mouse), co-expressed with 5HT1a in HEK293; test: enhancement of serotonin-evoked TRPC4 response – cell-based, second counter screen, HEK293 TRPC4/5HT1a, Fluo-4, counter-screen for TRPC4 potentiator project, confirmation (AID 434979;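 active = signal rise over 3 SD above mean of control wells given weak agonist, in both repeats and first screen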); conditions: Fluo-4 calcium flux, at 10 µM, serotonin added at its EC20 dose; active compounds read high
[16] = nonspecific calcium rise without TRPC4 – cell-based, HEK293 mu-opioid receptor line, counter-screen for TRPC4 activator project, confirmation (AID 449723;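 active = hit in primary screen, with calcium signal over 5 SD above buffer well mean in both duplicates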;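 also: counter screen cells carry the mu-opioid receptor alone and lack TRPC4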); conditions: HEK293 mu-opioid cells, Fluo-4 calcium fluorescence, at 10 µM; active compounds read high
[17] = nonspecific potentiation of DAMGO calcium response – cell-based, HEK293 mu-opioid receptor line, counter-screen for TRPC4 allosteric potentiator project, confirmation (AID 449724;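 active = calcium signal rise more than 3 SD above the low-dose agonist control mean, in both duplicate plates and the primary screen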); conditions: HEK293 mu-opioid receptor cells, Fluo-4 calcium flux, at 10 µM, compound added before EC20 DAMGO stimulus; active compounds read high

Measured: potentiation

COc1ccc(/C=N/Nc2nc3ccccc3s2)cc1O
active: [15] 26%
inactive: all other assays above

C/C=C(/C)C(=O)O[C@@H]1c2cc(OC)c(OC)c(OC)c2-c2c(cc3c(c2OC)OCO3)C[C@H](C)[C@]1(C)O
inactive: all assays above

Cc1ccc(S(=O)(=O)c2c(C(=O)c3ccccc3)cnc3cc4c(cc23)OCCO4)cc1
active: [15] 14.5%
inactive: all other assays above

CCCn1c(N2CCN(S(=O)(=O)Cc3ccccc3)CC2)nc2ccccc21
active: [4] 11% | [15] 22.3%
inactive: all other assays above

Cc1oc(-c2ccc(Cl)cc2)nc1CS(=O)CC(=O)NCCCN(C)C1CCCCC1 (stereo unspecified)
inactive: all assays above

COc1ccc(C(=O)NNC(=O)CN2CCC(n3nnc4cc(C)ccc43)CC2)cc1
active: [3] 15% | [4] 28%
inactive: all other assays above

CCc1c(C)nc2ccc(Br)cc2c1SCCC#N
inactive: all assays above

Clc1ccc(N=C2SCC3CCCCN23)cc1 (stereo unspecified)
active: [4] 10% | [15] 35.2%
inactive: all other assays above
